Several values for one entry are separate records, joined by “and”; a condition that tells them apart may be missing. Equal values may be shown once. Inconclusive results are not listed. Where a structure was tested more than once in an assay, its records may differ in their call. Activity calls are given as the source filed them. The calls were made as follows, unless noted: active = hit-call score of the fitted dose curve at least 0.9, where 1 is the maximum; inconclusive = response in the unintended direction; inactive = score below 0.9.
What was measured:
[1] = tested on: Sodium/Iodide Symporter (NIS), SLC5A5 (gene 6528); experiment: CPHEA_Stoker_NIS_Inhibition_RAIU: CPHEA's Radioactive Iodide Uptake (RAIU) Assay for Sodium/Iodide Symporter (NIS) Inhibition, Stoker and Laws Labs (AID 2283841)
In short: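 Iodide uptake through human NIS is measured in an engineered HEK293T line. Cells take up 125I (329pM final) for 2 hours at room temperature alongside chemicals at 0.001–100uM. Retained radioactivity is counted, and the signal is expressed against DMSO controls.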

[2] = CPHEA_Stoker_NIS_Cytotoxicity: Cytotoxicity Assessment for CPHEA's Radioactive Iodide Uptake (RAIU) Assay for Sodium/Iodide Symporter (NIS) Inhibition, Stoker and Laws Labs (AID 2283897);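 as to AC50: active means loss of ATP signal versus DMSO meaning cytotoxicity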
In short: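 ATP luminescence (Cell Titer Glo) measured viability, with loss of signal normalized to DMSO controls. Cells: hNIS-HEK293T-EPA, seeded 40 hours prior. Dosing: 0.001–100uM, 2 hours, room temperature, uptake buffer pH 7.4.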

[3] = tested on: turtle Thyroid Hormone Receptor, alpha (TRa), gene 101949057; experiment: ATG_trTRa_XSP2: Attagene TRANS-FACTORIAL Multi-Species (XSP1) HepG2 Assay for turtle Thyroid Hormone Receptor, alpha (TRa) (AID 2283834);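 also: hits raise reporter mRNA over the DMSO baseline so AC50 marks activators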
In short: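 Gain-of-signal reporter transcription measured in transiently transfected HepG2 at 24 h post-dose. Fluorescent RT-PCR products were resolved by capillary electrophoresis and compared with DMSO vehicle.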

[4] = target: zebrafish Thyroid Hormone Receptor beta (TRb), thrb (gene 30607) (UniProt Q9PVE4); experiment: ATG_zfTRb_XSP2: Attagene TRANS-FACTORIAL Multi-Species (XSP1) HepG2 Assay for zebrafish Thyroid Hormone Receptor beta (TRb) (AID 2283836);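 as to AC50: potency for induction of reporter signal above DMSO so agonist direction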
In short: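 HepG2 cells transiently transfected with multiplexed GAL4-UAS reporter units expressing chimeric NR-Gal4 proteins; read 24 h after dosing. Reporter mRNA quantified by RT-PCR, 6-FAM labelling, HpaI digest and capillary electrophoresis; gain of signal fitted relative to DMSO.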

[5] = target: human Thyroid hormone Receptor alpha (TRa), THRA (gene 7067) (UniProt P10827); experiment: ATG_hTRa_XSP2: Attagene TRANS-FACTORIAL Multi-Species (XSP2) HepG2 Assay for human Thyroid hormone Receptor alpha (TRa) (AID 2283838)
In short: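 HepG2 cells transiently transfected with multiplexed GAL4-UAS reporter units and exogenous NR-GAL4 chimeras; 24 h chemical exposure with 3 nM 6-alpha-fluorotestosterone and 1.5 nM norgestrel present. Reporter mRNA measured by RT-PCR, FAM labelling, HpaI digestion, capillary electrophoresis; gain-of-signal versus DMSO.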

[6] = target: frog Thyroid hormone Receptor alpha (TRa), thra-a (gene 397942) (UniProt P15204); experiment: ATG_frTRa_XSP2: Attagene TRANS-FACTORIAL Multi-Species (XSP2) HepG2 Assay for frog Thyroid hormone Receptor alpha (TRa) (AID 2283839);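 as to AC50: AC50 reflects induction of frog TRa-driven reporter mRNA above DMSO baseline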
In short: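 Frog thyroid receptor alpha was tested as an exogenous NR-Gal4 fusion in transiently transfected HepG2 cells. After 24 h chemical treatment, reporter mRNA induction was quantified by RT-PCR and capillary electrophoresis, with gain-of-signal analysed relative to DMSO.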

[7] = target: human Thyroid hormone Receptor beta (TRb), THRB (gene 7068) (UniProt P10828); experiment: ATG_hTRb_XSP2: Attagene TRANS-FACTORIAL Multi-Species (XSP2) HepG2 Assay for human Thyroid hormone Receptor beta (TRb) (AID 2283840);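 also: actives raise reporter mRNA so potency reflects agonist-like gain of signal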
In short: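 In this cell-based multiplex, HepG2 liver cells carrying transfected GAL4-UAS reporter constructs are exposed to chemical for 24 hours, then reporter transcripts are measured by RT-PCR with capillary electrophoresis, scored as gain of signal against DMSO.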

[8] = CEETOX_H295R_11DCORT_noMTC: CeeTox H295R High-throughput Steroidogenesis Assay for 11-Deoxycortisol (11DCORT), maximum tolerated concentration (MTC) filtered results only (AID 2283911; active = hit-call score of the fitted dose curve at least 0.9, where 1 is the maximum; inactive = score below 0.9); conditions: actives raise or lower the signal
In short: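 Readout is 11-deoxycortisol in culture medium by reverse-phase HPLC with MS/MS, after 48 h chemical treatment of forskolin-primed H295R cells. Values are relative to DMSO and unfiltered for cytotoxicity.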

[9] = ATG_M_61_XSP2: Attagene TRANS-FACTORIAL Multi-Species (XSP2) HepG2 Assay for M61 Transcription Factor (Internal Marker) (AID 2283835; active = hit-call score of the fitted dose curve at least 0.9, where 1 is the maximum; inactive = score below 0.9;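 also: reporter mRNA of an internal background marker read by RT-PCR and capillary electrophoresis; active means a rise in signal above the DMSO baseline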)
In short: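 HepG2 cells transiently transfected with multiple GAL4-UAS reporter units; 3 nM 6-alpha-fluorotestosterone and 1.5 nM norgestrel present to stimulate androgen receptor. After 24 h compound exposure, reporter mRNA measured by RT-PCR and capillary electrophoresis fluorescence, gain-of-signal versus DMSO baseline.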

[10] = ATG_XTT_Cytotoxicity_XSP2: Cytotoxicity Assessment in the Attagene TRANS-FACTORIAL Multi-Species (XSP2) HepG2 Assay (AID 2283837)
In short: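 HepG2 cells, transiently transfected with multiple reporter constructs, exposed to chemical for 24 h. Cell number assessed with XTT fluorescence read-out; loss of signal fitted relative to DMSO.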

human Thyroid hormone Receptor beta (TRb), THRB (gene 7068), sequence (P10828 whole entry, looked up, the tested form may be a part): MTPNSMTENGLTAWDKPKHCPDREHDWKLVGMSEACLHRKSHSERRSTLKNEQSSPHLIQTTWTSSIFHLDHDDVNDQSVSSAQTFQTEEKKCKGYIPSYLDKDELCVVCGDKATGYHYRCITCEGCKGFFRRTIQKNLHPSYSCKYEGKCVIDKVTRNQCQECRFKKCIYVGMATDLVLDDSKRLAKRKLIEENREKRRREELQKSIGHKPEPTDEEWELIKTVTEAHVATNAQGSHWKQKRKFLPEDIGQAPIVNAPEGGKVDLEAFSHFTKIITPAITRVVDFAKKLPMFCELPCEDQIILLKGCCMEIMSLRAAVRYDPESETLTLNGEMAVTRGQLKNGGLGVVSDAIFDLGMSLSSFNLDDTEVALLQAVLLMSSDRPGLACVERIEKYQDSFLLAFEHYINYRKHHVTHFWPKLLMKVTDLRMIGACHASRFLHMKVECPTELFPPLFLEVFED
zebrafish Thyroid Hormone Receptor beta (TRb), thrb (gene 30607), sequence (Q9PVE4 whole entry, looked up, the tested form may be a part): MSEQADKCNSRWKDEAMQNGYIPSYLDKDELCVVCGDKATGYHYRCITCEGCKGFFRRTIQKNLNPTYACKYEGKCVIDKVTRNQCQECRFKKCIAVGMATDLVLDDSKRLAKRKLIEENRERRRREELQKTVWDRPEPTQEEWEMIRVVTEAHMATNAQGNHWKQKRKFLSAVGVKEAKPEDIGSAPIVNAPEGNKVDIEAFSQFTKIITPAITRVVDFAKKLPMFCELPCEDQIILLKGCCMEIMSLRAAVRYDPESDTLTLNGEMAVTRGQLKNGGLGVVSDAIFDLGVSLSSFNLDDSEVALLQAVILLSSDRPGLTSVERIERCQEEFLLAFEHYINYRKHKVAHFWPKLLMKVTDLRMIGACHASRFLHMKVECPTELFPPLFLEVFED
frog Thyroid hormone Receptor alpha (TRa), thra-a (gene 397942), sequence (P15204 whole entry, looked up, the tested form may be a part): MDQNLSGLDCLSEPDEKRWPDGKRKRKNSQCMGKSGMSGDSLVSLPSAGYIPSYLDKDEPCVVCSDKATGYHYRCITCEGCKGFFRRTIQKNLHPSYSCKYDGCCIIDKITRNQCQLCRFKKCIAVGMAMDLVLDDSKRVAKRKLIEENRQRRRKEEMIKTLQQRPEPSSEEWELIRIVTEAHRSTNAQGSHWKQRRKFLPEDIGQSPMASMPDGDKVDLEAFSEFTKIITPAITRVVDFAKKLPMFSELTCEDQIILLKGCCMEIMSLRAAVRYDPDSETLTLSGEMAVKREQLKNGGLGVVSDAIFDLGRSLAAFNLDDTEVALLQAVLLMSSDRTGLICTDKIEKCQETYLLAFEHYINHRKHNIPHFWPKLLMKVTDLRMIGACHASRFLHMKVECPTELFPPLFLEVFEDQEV
human Thyroid hormone Receptor alpha (TRa), THRA (gene 7067), sequence (P10827 whole entry, looked up, the tested form may be a part): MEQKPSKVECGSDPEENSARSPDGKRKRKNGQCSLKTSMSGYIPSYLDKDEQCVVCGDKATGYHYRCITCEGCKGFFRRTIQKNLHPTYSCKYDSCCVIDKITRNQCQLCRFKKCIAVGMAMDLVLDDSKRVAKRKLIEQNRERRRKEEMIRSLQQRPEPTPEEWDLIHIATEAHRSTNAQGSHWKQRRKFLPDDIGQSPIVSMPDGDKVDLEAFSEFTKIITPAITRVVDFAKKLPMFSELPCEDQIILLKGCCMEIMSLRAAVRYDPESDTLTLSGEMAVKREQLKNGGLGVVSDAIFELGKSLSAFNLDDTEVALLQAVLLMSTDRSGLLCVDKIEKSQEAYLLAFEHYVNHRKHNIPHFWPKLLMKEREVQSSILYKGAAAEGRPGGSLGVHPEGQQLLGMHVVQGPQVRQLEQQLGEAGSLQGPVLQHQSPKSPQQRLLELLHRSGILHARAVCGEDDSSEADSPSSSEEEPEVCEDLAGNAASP

CCCCCCCCCCCCCOS(=O)(=O)O
outcome [1]: inactive | outcome [2]: inactive

CC(C)=CCCC(C)=CCCC(C)=CCO
outcome [1]: inactive | outcome [2]: inactive

O=C(Oc1ccccc1)c1ccc(O)cc1
outcome [3]: inactive | outcome [4]: inactive | outcome [5]: inactive | AC50 [6]: 166 µM (active) | outcome [6]: inactive | outcome [7]: inactive | outcome [2]: inactive

Cc1ccc(S)cc1
outcome [1]: inactive | outcome [2]: inactive

CN(C)C(=N)N=C(N)N
outcome [3]: inactive | outcome [4]: inactive | outcome [6]: inactive | outcome [7]: inactive

c1ccc2[nH]ccc2c1
outcome [1]: inactive

O=C1c2ccccc2C(=O)N1SC1CCCCC1
outcome [1]: inactive | AC50 [2]: 79.4 µM (active)

CC1CC(OC(=O)c2ccccc2O)CC(C)(C)C1 (stereo not given)
outcome [8]: inactive

CN(CCOc1ccc(CC2SC(=O)NC2=O)cc1)c1ccccn1 (stereo not given)
outcome [9]: inactive | outcome [4]: inactive | outcome [6]: inactive

CCN(CC)CCOC(=O)c1ccc(N)cc1
outcome [1]: inactive | outcome [2]: inactive

CCCCCCCCCCCCCCCCCC(=O)OCC(CC)CCCC (stereo not given)
outcome [1]: inactive | outcome [2]: inactive

c1ccc(CCCc2ccccn2)cc1
outcome [1]: inactive | outcome [2]: inactive

CCCCCCCCCCCCN
outcome [3]: inactive | outcome [4]: inactive | outcome [6]: inactive

CSc1nc(NC2CC2)nc(NC(C)(C)C)n1
AC50 [1]: 10 µM (active) | outcome [2]: inactive

COc1cc(C(C)(C)C)c(O)c(C(C)(C)C)c1
outcome [1]: inactive | outcome [2]: inactive

CCCCCCCCC
outcome [1]: inactive | outcome [2]: inactive

O=c1cc(-c2ccccc2)oc2cc(O)cc(O)c12
outcome [3]: inactive | outcome [9]: inactive | AC50 [4]: 100 µM (active) | outcome [4]: inactive | outcome [10]: inactive | AC50 [5]: 10.9 µM (active) and 7.51 µM (active) | AC50 [6]: 26.2 µM (active) and 1.8 µM (active) | AC50 [7]: 100 µM (active) | outcome [7]: inactive | outcome [1]: inactive | outcome [2]: inactive

BrC1CCC(Br)C(Br)CCC(Br)C(Br)CCC1Br (stereo not given)
outcome [1]: inactive | outcome [2]: inactive

CC(C)=CCC[C@](C)(O)[C@@H]1CC=C(C)CC1
outcome [2]: inactive

CCN(CC)c1ccc2c(-c3ccccc3C(=O)O)c3ccc(=[N+](CC)CC)cc-3oc2c1
outcome [1]: inactive | AC50 [2]: 13.3 µM (active)

Cc1ccc(C(C)C)cc1O
outcome [8]: inactive

Cc1ccc(O)c(C(C)(C)C)c1
outcome [1]: inactive | outcome [2]: inactive

CC(C)C[C@H]1C(=O)N2CCC[C@H]2[C@]2(O)O[C@](NC(=O)[C@@H]3C=C4c5cccc6[nH]c(Br)c(c56)C[C@H]4N(C)C3)(C(C)C)C(=O)N12
outcome [1]: inactive | outcome [2]: inactive

Source: PubChem BioAssay (EPA / NIEHS)
